Measured values reported in PubChem BioAssay (NCATS).
Inconclusive results are not listed. Where a call stands in place of a potency, no number is given. Unmarked numbers belong to inactive results. Active and inactive are the calls of the source. The call rests on the fitted dose curve; in most records, active means well fitted curve in the direction sought with a large enough effect; inconclusive means small, poorly fitted or top-dose-only effect, or another doubt; inactive means no such curve, though single readings can be large; an effect the other way counts as inactive or inconclusive.

Key:
[1] = qHTS of pediatric cancer cell lines to identify multiple opportunities for drug repurposing: Primary screen for SJ-GBM2 cells (AID 1347091); further: potency means the concentration at half of the fitted maximal effect
In short: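 Eight- or eleven-point concentration series, 48 h treatment at 37 degrees C in growth media; readout CellTiter-Glo luminescence. Potency and efficacy were taken from the concentration-response curves.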

[2] = qHTS of pediatric cancer cell lines to identify multiple opportunities for drug repurposing: Primary screen for SK-N-MC cells (AID 1347093); further: potency means the concentration at half of the fitted maximal effect
In short: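 Metabolically active cells were quantified by ATP-dependent luminescence (CellTiter-Glo, 15 min at room temperature) following 48 h treatment. Cells had been plated at 500-1,000 per well and settled for 5 h beforehand.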

[3] = qHTS of pediatric cancer cell lines to identify multiple opportunities for drug repurposing: Primary screen for BT-37 cells (AID 1347094); further: potency means the concentration at half of the fitted maximal effect
In short: (§1)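 ATP-based luminescence (CellTiter-Glo) quantifies viability after a 48-hour exposure. Compounds are dosed across 8 or 11 final concentrations; DMSO and 2.3 µM bortezomib serve as controls.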

[4] = qHTS of pediatric cancer cell lines to identify multiple opportunities for drug repurposing: Primary screen for NB-EBc1 cells (AID 1347095); further: potency means the concentration at half of the fitted maximal effect
In short: as §1

[5] = qHTS of pediatric cancer cell lines to identify multiple opportunities for drug repurposing: Primary screen for Saos-2 cells (AID 1347097); further: nearly all actives have a fitted effect of over 40% in size; further: potency means the concentration at half of the fitted maximal effect
In short: as §1

[6] = qHTS of pediatric cancer cell lines to identify multiple opportunities for drug repurposing: Primary screen for LAN-5 cells (AID 1347100); further: potency means the concentration at half of the fitted maximal effect
In short: (§2)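 Cells (500-1,000/well) in growth media were settled 5 h at 37 degrees C, then given compounds for 48 h. Viability was read as CellTiter-Glo luminescence. Primary runs used MIPE at 11 points (0.78 nM-46 µM) and NPC at 8 points (0.59 nM-46 µM); follow-ups used 11 points.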

[7] = qHTS of pediatric cancer cell lines to identify multiple opportunities for drug repurposing: Primary screen for BT-12 cells (AID 1347101); further: nearly all actives have a fitted effect of over 25% in size; further: potency means the concentration at half of the fitted maximal effect
In short: (§3)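 Cells (500-1,000/well) rested 5 h, then received compounds for 48 h; metabolically active cells were measured by CellTiter-Glo luminescence. Final concentrations spanned up to 46 µM (MIPE, 11-point) or 0.59 nM-46 µM (NPC, 8-point) in primary screens, 11-point in follow-ups.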

[8] = qHTS of pediatric cancer cell lines to identify multiple opportunities for drug repurposing: Primary screen for Rh18 cells (AID 1347102); further: nearly all actives have a fitted effect of over 65% in size; further: potency means the concentration at half of the fitted maximal effect
In short: as §2

[9] = qHTS of pediatric cancer cell lines to identify multiple opportunities for drug repurposing: Primary screen for control Hh wild type fibroblast cells (AID 1347106); further: nearly all actives have a fitted effect of over 55% in size; further: potency means the concentration at half of the fitted maximal effect
In short: as §2

[10] = qHTS of pediatric cancer cell lines to identify multiple opportunities for drug repurposing: Primary screen for Rh30 cells (AID 1347107); further: nearly all actives have a fitted effect of over 75% in size; further: potency means the concentration at half of the fitted maximal effect
In short: as §2

[11] = qHTS of pediatric cancer cell lines to identify multiple opportunities for drug repurposing: Primary screen for U-2 OS cells (AID 1347096); further: nearly all actives have a fitted effect of over 50% in size; further: potency means the concentration at half of the fitted maximal effect
In short: as §2

[12] = qHTS of pediatric cancer cell lines to identify multiple opportunities for drug repurposing: Primary screen for MG 63 (6-TG R) cells (AID 1347105); further: nearly all actives have a fitted effect of over 50% in size
In short: as §1

[13] = qHTS of pediatric cancer cell lines to identify multiple opportunities for drug repurposing: Primary screen for NB1643 cells (AID 1347099); further: nearly all actives have a fitted effect of over 50% in size; further: potency means the concentration at half of the fitted maximal effect
In short: as §1

[14] = qHTS of pediatric cancer cell lines to identify multiple opportunities for drug repurposing: Primary screen for OHS-50 cells (AID 1347103); further: nearly all actives have a fitted effect of over 40% in size; further: potency means the concentration at half of the fitted maximal effect
In short: as §3

[15] = qHTS of pediatric cancer cell lines to identify multiple opportunities for drug repurposing: Confirmatory screen for A673 cells (AID 1347110);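 further: potency means the concentration at half of the fitted maximal effect; cells exposed to compound for 48 h before the viability read; nearly all actives have a fitted effect of over 65% in size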
In short: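 qHTS titration format: primary MIPE 0.78 nM-46 µM (11 pts), NPC 0.59 nM-46 µM; confirmation 11 pts. 48 h, CTG luminescence.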

[16] = qHTS of pediatric cancer cell lines to identify multiple opportunities for drug repurposing: Primary screen for A673 cells (AID 1347092); further: nearly all actives have a fitted effect of over 45% in size
In short: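 Luminescence from CellTiter-Glo, taken after 15 min at room temperature, served as the proxy for metabolically active cells following 48 h treatment. Both potency and efficacy were taken from curves fitted to the titration data.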

[17] = qHTS of pediatric cancer cell lines to identify multiple opportunities for drug repurposing: Primary screen for SK-N-SH cells (AID 1347098); further: nearly all actives have a fitted effect of over 65% in size; further: potency means the concentration at half of the fitted maximal effect
In short: as §3

[18] = qHTS of pediatric cancer cell lines to identify multiple opportunities for drug repurposing: Primary screen for Rh41 cells (AID 1347108); further: nearly all actives have a fitted effect of over 70% in size; further: potency means the concentration at half of the fitted maximal effect
In short: as §1

[19] = qHTS of pediatric cancer cell lines to identify multiple opportunities for drug repurposing: Primary screen for RD cells (AID 1347104); further: nearly all actives have a fitted effect of over 55% in size; further: potency means the concentration at half of the fitted maximal effect
In short: as §1

Row | SMILES | Potency [1] | Potency [2] | Potency [3] | Potency [4] | Potency [5] | Potency [6] | Potency [7] | Potency [8] | Potency [9] | Potency [10] | Potency [11] | Potency [12] | Potency [13] | Potency [14] | Potency [15] | Potency [16] | Potency [17] | Potency [18] | Potency [19]
1 | C[C@H](NC(=O)Cc1cc(F)cc(F)c1)C(=O)N[C@H](C(=O)OC(C)(C)C)c1ccccc1 | inactive | 14800 nM (active) | inactive | inactive | inactive | inactive | inactive | inactive | inactive | inactive | – | – | – | – | – | – | – | – | –
2 | CCn1c(=O)c2c(nc(C=Cc3ccc(OC)c(OC)c3)n2C)n(CC)c1=O | inactive | 18700 nM (active) | inactive | inactive | inactive | – | inactive | inactive | inactive | inactive | inactive | inactive | – | – | – | – | – | – | –
3 | N#Cc1c(NC(=O)c2cccc3ccccc23)sc2c1CCCC2 | 332 nM (active) | 235 nM (active) | 1090 nM (active) | 332 nM (active) | 132 nM (active) | – | 1090 nM (active) | – | – | inactive | – | – | 4690 nM (active) | 485 nM (active) | 414 nM (active) | – | – | – | –
4 | CN(C)CC[C@H](c1ccc(Cl)cc1)c1ccccn1 | inactive | 10500 nM (active) | inactive | inactive | inactive | inactive | inactive | inactive | inactive | inactive | inactive | inactive | – | inactive | – | – | – | – | –
5 | O=C1c2cccc(O)c2C(=O)c2c(O)cc(CO)cc21 | inactive | – | inactive | – | inactive | inactive | inactive | inactive | inactive | inactive | – | inactive | – | inactive | – | inactive | inactive | inactive | –
6 | C[C@@H](NCc1cc2ccccc2[nH]1)c1cccc2ccccc12 | inactive | – | inactive | – | inactive | inactive | inactive | inactive | inactive | inactive | inactive | inactive | inactive | inactive | – | inactive | inactive | inactive | inactive
7 | Cc1cc(-c2nnc3n2CCCCC3)c(C)n1-c1ccccc1 | inactive | inactive | inactive | inactive | – | inactive | – | inactive | inactive | – | inactive | inactive | inactive | – | – | – | inactive | inactive | inactive
8 | Cc1ncc(-c2ccnc(Nc3ccc(S(C)(=O)=O)cc3)n2)n1C(C)C | 1320 nM (active) | 2350 nM (active) | 6110 nM (active) | 2350 nM (active) | 3720 nM (active) | – | 3850 nM (active) | – | inactive | inactive | – | – | 2350 nM (active) | 3850 nM (active) | – | – | – | 5900 nM (active) | 6620 nM (active)
9 | COC[C@H](NC(=O)c1cnc(C)s1)C(=O)N[C@@H](COC)C(=O)N[C@@H](Cc1ccccc1)C(=O)[C@@]1(C)CO1 | 66.2 nM (active) | 29.6 nM (active) | 273 nM (active) | 83.3 nM (active) | 662 nM (active) | 132 nM (active) | – | 187 nM (active) | 935 nM (active) | 1660 nM (active) | 372 nM (active) | – | 132 nM (active) | 193 nM (active) | 165 nM (active) | – | 541 nM (active) | 296 nM (active) | 166 nM (active)
10 | C=C[C@@H]1CN2CCC1C[C@H]2[C@H](O)c1ccnc2ccc(OC)cc12 (some centres not stated) | inactive | – | inactive | inactive | – | inactive | inactive | inactive | inactive | inactive | – | – | – | – | – | inactive | inactive | inactive | inactive
11 | CC(=O)O[C@H]1C[C@@H]2CC[C@H]3[C@H]4C[C@H]([N+]5(C)CCCCC5)[C@@H](OC(C)=O)[C@@]4(C)CC[C@@H]3[C@@]2(C)C[C@H]1[N+]1(C)CCCCC1 | inactive | inactive | inactive | inactive | inactive | inactive | inactive | inactive | inactive | inactive | inactive | inactive | inactive | inactive | – | – | inactive | inactive | inactive
12 | FC(F)(F)c1ccc(Nc2nc3ccc(Oc4ccnc(-c5ncc(C(F)(F)F)[nH]5)c4)cc3[nH]2)cc1 | 16600 nM (active) | 4180 nM (active) | 13700 nM (active) | 20900 nM (active) | 7430 nM (active) | – | – | – | inactive | – | – | – | 16600 nM (active) | 24300 nM (active) | – | – | 5410 nM (active) | – | 18700 nM (active)
13 | C[C@](Cc1c[nH]c2ccccc12)(NC(=O)OC1C2CC3CC(C2)CC1C3)C(=O)NC[C@H](NC(=O)CCC(=O)O)c1ccccc1 (some centres not stated) | inactive | 20900 nM (active) | inactive | inactive | inactive | – | – | inactive | inactive | inactive | inactive | inactive | – | inactive | – | – | – | inactive | inactive
14 | CCOc1cc2ncc(C#N)c(Nc3ccc(OCc4ccccn4)c(Cl)c3)c2cc1NC(=O)C=CCN(C)C | 1180 nM (active) | 105 nM (active) | 1090 nM (active) | 332 nM (active) | 1180 nM (active) | – | 1930 nM (active) | – | – | – | – | – | 590 nM (active) | 863 nM (active) | 10400 nM (active) | – | 121 nM (active) | – | 418 nM (active)
